Each structure is given as a SMILES string. The source made the active and inactive calls. How the calls were made is not given here.

The target in the assay is Pantothenate synthetase (Mycobacterium tuberculosis (strain ATCC 25618 / H37Rv)) (UniProt P9WIL5). The assay is described as follows: Recombinant Mtb pantothenate synthetase (PanC) inhibitors, coupled enzyme, confirmatory (AID 375).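 Further: 0% = full reaction with vehicle and 100% = no enzyme background.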 The note with it: coupled enzyme assay; at 10 µM, hits give high values.
Pantothenate synthetase (Mycobacterium tuberculosis (strain ATCC 25618 / H37Rv)), sequence (P9WIL5 whole entry, looked up): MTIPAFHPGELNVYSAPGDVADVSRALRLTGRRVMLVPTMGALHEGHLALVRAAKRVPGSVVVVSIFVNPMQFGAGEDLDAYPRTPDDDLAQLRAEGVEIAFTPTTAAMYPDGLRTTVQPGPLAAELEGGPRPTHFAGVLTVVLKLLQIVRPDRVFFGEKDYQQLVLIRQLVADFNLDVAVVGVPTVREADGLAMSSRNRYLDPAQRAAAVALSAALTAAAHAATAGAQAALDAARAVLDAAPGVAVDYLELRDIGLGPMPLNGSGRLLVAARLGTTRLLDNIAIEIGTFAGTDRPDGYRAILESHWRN
Regarding `CN(C(=O)c1ccccc1Cl)c1ccccc1`, the inhibition was 2% (inactive).
In the case of `CCOC(=O)N1CCN(c2c(NCC3CCN(Cc4cccc(C)c4)CC3)c(=O)c2=O)CC1`, the inhibition is 4% (inactive).
As for `CC12CN3CCN(CC(C3)C1(O)CN1CCCCC1)C2` (stereo not given), the figure is 0% (inactive); as for `O=C(O)Cc1ccc(-c2ccccc2)cc1`, 0% (inactive).
The result for `Cc1cccc(Cc2c(C)nc3nc(SCC(=O)NCc4ccco4)nn3c2C)c1` reads 2% (inactive); that for `CCOC(=O)c1[nH]c(C)c(C(=O)N2CCN(C(=O)c3ccco3)CC2)c1C`, 0% (inactive).
As for `COCc1[nH]nc2c1C(C1C=CCCC1)C(C#N)=C(N)O2` (stereo not given), the figure is 0% (inactive).
As for `CCC(C)(C)n1nnnc1C(c1cc2cc(OC)ccc2[nH]c1=O)N1CCc2ccccc21` (stereo not given), the inhibition is 0% (inactive).
As to `Cc1c(C#N)c2ncnc(-c3ccccc3)c2n1-c1ccccc1`, the inhibition was 0% (inactive).
On to `Cc1cc2nc3c(nc2cc1C)C1(C(=O)O)CCC3(C)C1(C)C` (stereo not given), for which the inhibition was 0% (inactive).
Turning to `COc1ccc(C(=O)NCCn2ccc3ccccc32)c(OC)c1`, the inhibition is 5% (inactive).
Take `O=C(c1cnc2sccn2c1=O)N1CCc2ccccc2C1`: the inhibition is 0% (inactive).
On to `CCOC(=O)C1=C(C)NC(=O)NC1c1ccc(Br)s1` (stereo not given), for which the inhibition was 1% (inactive).
Consider `CCn1c(SCC(=O)Nc2ccc3c(c2)OCO3)nnc1-c1ccccc1O`, for which the inhibition was 2% (inactive).
As to `CCOc1ccc(C2C(C(=O)OC)=CN(CCOC)C=C2C(=O)OC)cc1`, the inhibition is 4% (inactive).
As to `O=C(CN1C(=O)CCSc2ccccc21)Nc1ccc2c(c1)OCO2`, the inhibition was 2% (inactive).
Regarding `CSc1ccccc1NC(=O)CN(Cc1ccccc1)S(C)(=O)=O`, the inhibition is 0% (inactive).
For `CC(C)C(OC(=O)c1ccco1)C(=O)NCc1ccccc1` (stereo not given), the inhibition is 5% (inactive).
The result for `O=C1NCC(COCc2ccccc2)O1` (stereo not given) reads 3% (inactive); that for `O=C(CSc1nnc(CNC(=O)c2cccs2)o1)NCCc1ccccc1`, 0% (inactive); that for `CC(C)OC(=O)c1cccc(C(=O)O)n1`, 4% (inactive).
For the compound `COc1ccc(N2CCN(C(c3cccs3)c3nnnn3C3CCCC3)CC2)cc1` (stereo not given), the inhibition is 6% (inactive).
`Clc1ss/c(=N\c2ccccn2)c1Cl`: the inhibition was 0% (inactive).
Regarding `COc1ccc2[nH]c(=O)c(CN(C(=O)c3ccncc3)C(C)C)cc2c1`, the inhibition was 0% (inactive).
Take `Cc1ccc(S(=O)(=O)N2CCOCC2)cc1C(=O)Nc1ccccn1`: the inhibition is 0% (inactive).
As for `COc1cccc(C(=O)NC2=NCCS2)c1`, the inhibition is 0% (inactive).
Turning to `CC(=O)Oc1ccc(CCC(C)OC(C)=O)cc1` (stereo not given), the inhibition was 8% (inactive).
On to `O=C1CCCc2c1cc(C(=O)NCc1ccco1)c(=O)n2-c1ccc(Cl)cc1`, for which the inhibition is 9% (inactive).
For `Cc1ccc2cc(CCNC(=O)C(C)C)c(=O)[nH]c2c1C`, the inhibition is 3% (inactive).
Turning to `CCOc1ccc(OCC)c2sc(C)nc12`, the inhibition is 2% (inactive).
In the case of `COc1ccc(/C=C/C(=O)Nc2ccccc2C(=O)O)cc1OC`, the inhibition was 0% (inactive).
For the compound `CCOC(=O)CS(=O)(=O)c1nc(-c2ccccc2)cc(C(F)(F)F)n1`, the inhibition is 3% (inactive).
`NC(=O)c1oc2ccc(Cl)cc2c1NC(=O)CN1CCOCC1`: the inhibition is 1% (inactive).
The result for `CCCCNc1cc(C(=O)O)cc(S(N)(=O)=O)c1Oc1ccccc1` reads 3% (inactive); that for `Cc1nnc(NC(=O)CSc2cn(CCNC(=O)c3ccccc3)c3ccccc23)s1`, 0% (inactive); that for `O=c1c(O)c(-c2ccc(O)cc2O)oc2cc(O)cc(O)c12`, 9% (inactive).
The result for `Cc1cc(C)c2c(=O)n(CC(=O)N3CCC(Cc4ccccc4)CC3)sc2n1` reads 0% (inactive).
As to `CCOc1cc(N2CCOCC2)c(OCC)cc1NC(=O)CSc1cccc[n+]1[O-]`, the inhibition is 3% (inactive).
Regarding `CC1CN(c2nc3ccccc3nc2C(C#N)C(=O)OC2CCCCC2)CC(C)O1` (stereo not given), the inhibition is 2% (inactive).
As to `CC(O)CN(Cc1cccc(Cl)c1)CC(C)O` (stereo not given), the inhibition is 5% (inactive).

These data come from PubChem BioAssay.
